The AC50 is the concentration at which the activity in the assay is half-maximal.

6 molecules from PubChem BioAssay (EPA / NIEHS) can be followed below.

Read-out in experiment [1]: Interleukin-6 (IL6), IL6 (gene 3569)
The experiment can be described thus: BSK_CASM3C_IL6: BioMAP Diversity Plus: CASM3C Assay for Interleukin-6 (IL6) Biomarker Activity for (AID 2283040). Conditions: primary human coronary artery smooth muscle cells; actives raise or lower the signal.

Read-out in experiment [2]: Tissue plasminogen activator (tPA), PLAT (gene 5327)
Description: BSK_BE3C_tPA: BioMAP Diversity Plus: BE3C Assay for Tissue plasminogen activator (tPA) Biomarker Activity (AID 2283041).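 Further: tPA level quantified by ELISA one day after compound addition.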 Conditions: primary human bronchial epithelial cells; actives raise or lower the signal. In outline: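 Human primary bronchial epithelial cells were dosed with chemical and tPA biomarker levels measured by ELISA 24 hours later. Activity was fitted bidirectionally against DMSO as negative control and baseline.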

Read-out in experiment [3]: Interleukin-8 (IL8), CXCL8 (gene 3576)
Description: BSK_CASM3C_IL8: BioMAP Diversity Plus: CASM3C Assay for Interleukin-8 (IL8) Biomarker Activity (AID 2283042).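 Further: IL-8 protein level quantified by ELISA.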 Conditions: primary human coronary artery smooth muscle cells; actives raise or lower the signal.

Read-out in experiment [4]: Human Leukocyte Antigen - DR isotype (HLADR), HLA-DRA (gene 3122)
The experiment can be described thus: BSK_CASM3C_HLADR: BioMAP Diversity Plus: CASM3C Assay for Human Leukocyte Antigen - DR isotype (HLADR) Biomarker Activity (AID 2283043).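 Further: cell-surface HLA-DR protein level quantified by ELISA.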 The following applies: primary human coronary artery smooth muscle cells; actives raise or lower the signal.

Read-out in experiment [5]: Macrophage colony-stimulating factor (MCSF), CSF1 (gene 1435)
Description: BSK_CASM3C_MCSF: BioMAP Diversity Plus: CASM3C Assay for Macrophage colony-stimulating factor (MCSF) Biomarker Activity (AID 2283044).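 Further: M-CSF protein amount quantified by ELISA after 24 h exposure.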 Conditions: primary human coronary artery smooth muscle cells; actives raise or lower the signal.

Read-out in experiment [6]: Low-density lipoprotein receptor (LDLR), LDLR (gene 3949)
Description: BSK_CASM3C_LDLR: BioMAP Diversity Plus: CASM3C Assay for Low-density lipoprotein receptor (LDLR) Biomarker Activity (AID 2283045).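 Further: LDLR protein level on the cell surface quantified by ELISA.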 Conditions: primary human coronary artery smooth muscle cells; actives raise or lower the signal.

Read-out in experiment [7]: Monocyte Chemoattractant Protein-1 (MCP1), CCL2 (gene 6347)
The experiment can be described thus: BSK_CASM3C_MCP1: BioMAP Diversity Plus: CASM3C Assay for Monocyte Chemoattractant Protein-1 (MCP1) Biomarker Activity (AID 2283046).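 Further: MCP-1 level quantified by ELISA 24 h after dosing.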 Conditions: primary human coronary artery smooth muscle cells; actives raise or lower the signal.

Experiment [8] can be described thus: BSK_CASM3C_Proliferation: Cell Proliferation Assessment in the BioMAP Diversity Plus: CASM3C Assay (AID 2283047).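 Further: sulforhodamine B total protein stain as relative cell number at 560 nm; sub-confluent cells exposed 48 h before staining; fitted both ways against DMSO so gain or loss of cell number.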 Conditions: primary human coronary artery smooth muscle cells.
Read-out in experiment [9]: Monokine induced gamma interferon (MIG), CXCL9 (gene 4283)
Description: BSK_CASM3C_MIG: BioMAP Diversity Plus: CASM3C Assay for Monokine induced gamma interferon (MIG) Biomarker Activity (AID 2283048).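 Further: MIG protein level measured by ELISA.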 The following applies: primary human coronary artery smooth muscle cells; actives raise or lower the signal.

Read-out in experiment [10]: serum amyloid A (SAA), SAA1 (gene 6288)
Description: BSK_CASM3C_SAA: BioMAP Diversity Plus: CASM3C Assay for serum amyloid A (SAA) Biomarker Activity (AID 2283049).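 Further: SAA protein level quantified by ELISA.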 The following applies: primary human coronary artery smooth muscle cells; actives raise or lower the signal.

Experiment [11] can be described thus: BSK_CASM3C_SRB: Viability Assessment in the BioMAP Diversity Plus: CASM3C Assay (AID 2283050).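 Further: total protein by SRB staining as cytotoxicity measure in parallel cultures.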 The following applies: primary human coronary artery smooth muscle cells.
Read-out in experiment [12]: Thrombomodulin, THBD (gene 7056)
Description: BSK_CASM3C_Thrombomodulin: BioMAP Diversity Plus: CASM3C Assay for Thrombomodulin Biomarker Activity (AID 2283051).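 Further: thrombomodulin protein level measured by ELISA 24 h after dosing.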 The following applies: primary human coronary artery smooth muscle cells; actives raise or lower the signal.

Read-out in experiment [13]: Tissue Factor, F3 (gene 2152)
The experiment can be described thus: BSK_CASM3C_TissueFactor: BioMAP Diversity Plus: CASM3C Assay for Tissue Factor Biomarker Activity (AID 2283052).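 Further: cell surface tissue factor protein level read by ELISA.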 The following applies: primary human coronary artery smooth muscle cells; actives raise or lower the signal.

Read-out in experiment [14]: Interferon-gamma inducible Protein 10 (IP10), CXCL10 (gene 3627)
The experiment can be described thus: BSK_hDFCGF_IP10: BioMAP Diversity Plus: hDFCGF Assay for Interferon-gamma inducible Protein 10 (IP10) Biomarker Activity (AID 2283053). Conditions: primary human foreskin fibroblasts; actives raise or lower the signal. In outline:
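Human foreskin fibroblast primary cells (hDFCGF system) were dosed with chemical and assayed at 24 h; IP-10 measured by ELISA. Activity fitted bidirectionally relative to DMSO negative control as baseline.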

Read-out in experiment [15]: Urokinase-type plasminogen activator receptor (uPAR), PLAUR (gene 5329)
The experiment can be described thus: BSK_CASM3C_uPAR: BioMAP Diversity Plus: CASM3C Assay for Urokinase-type plasminogen activator receptor (uPAR) Biomarker Activity (AID 2283054).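 Further: cell-surface uPAR protein level quantified by ELISA.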 The following applies: primary human coronary artery smooth muscle cells; actives raise or lower the signal.

Read-out in experiment [16]: Vascular cell adhesion molecule 1 (VCAM1), VCAM1 (gene 7412)
Description: BSK_CASM3C_VCAM1: BioMAP Diversity Plus: CASM3C Assay for Vascular cell adhesion molecule 1 (VCAM1) Biomarker Activity (AID 2283055).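 Further: VCAM-1 protein level quantified by ELISA on the cells.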 Conditions: primary human coronary artery smooth muscle cells; actives raise or lower the signal.

Read-out in experiment [17]: Collagen III, COL3A1 (gene 1281)
Description: BSK_hDFCGF_CollagenIII: BioMAP Diversity Plus: hDFCGF Assay for Collagen III Biomarker Activity (AID 2283056). The following applies: primary human foreskin fibroblasts; actives raise or lower the signal. The essentials:
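Cells: human foreskin fibroblasts, primary. Dosing followed by 24 h incubation, then ELISA for collagen III. Both increases and decreases scored relative to DMSO.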

Read-out in experiment [18]: Epidermal growth factor receptor (EGFR), EGFR (gene 1956)
The experiment can be described thus: BSK_hDFCGF_EGFR: BioMAP Diversity Plus: hDFCGF Assay for Epidermal growth factor receptor (EGFR) Biomarker Activity (AID 2283057). Conditions: primary human foreskin fibroblasts; actives raise or lower the signal. In outline: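 Primary human foreskin fibroblasts were exposed to compound for 24 h, after which cell-surface EGFR was quantified by ELISA. Activity was fitted bidirectionally against the DMSO negative control as baseline.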

Read-out in experiment [19]: Interleukin-8 (IL8), CXCL8 (gene 3576)
The experiment can be described thus: BSK_hDFCGF_IL8: BioMAP Diversity Plus: hDFCGF Assay for Interleukin-8 (IL8) Biomarker Activity (AID 2283058). The following applies: primary human foreskin fibroblasts; actives raise or lower the signal. The essentials: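 IL-8 levels from compound-treated primary human fibroblasts were read by ELISA at 24 h, with DMSO serving as baseline for bidirectional fitting.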

Experiment [20] can be described thus: BSK_hDFCGF_Proliferation: Cell Proliferation Assessment in the BioMAP Diversity Plus: hDFCGF Assay (AID 2283059).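 Further: curves fitted for both rise and fall of signal versus DMSO baseline.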 Conditions: primary human foreskin fibroblasts. In outline: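 Primary human foreskin fibroblasts, sub-confluent; […]; 10% TCA fix, 0.1% SRB stain, A560 total protein. Gain/loss fitted bidirectionally vs DMSO control.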

Activity calls are given as the source filed them. How the source made its calls: active means hit-call score of the fitted dose curve at least 0.9, where 1 is the maximum; inactive means score below 0.9.

Regarding `CCOC(=O)COc1cc(-c2nn(C)c(OC(F)F)c2Cl)c(F)cc1Cl`, the result in experiment [1], in [2], in [3], in experiment [4], in [5] and in [6] was inactive. The outcome in experiment [7], in [8], in experiment [9], in experiment [10], in experiment [11] and in [12] was inactive. Moreover, the outcome in experiment [13], in experiment [14], in experiment [15], in experiment [16], in [17] and in experiment [18] was inactive. The result in [19] and in [20] was inactive.
With `CNC(=O)Oc1cccc2c1OC(C)(C)O2`, the result in experiment [1], in experiment [2], in experiment [3], in experiment [4], in experiment [5] and in experiment [6] was inactive. Besides, the result in [7], in experiment [8], in experiment [9], in experiment [10], in [11] and in experiment [12] was inactive. In addition, the outcome in [13], in experiment [14], in [15], in experiment [16], in [17] and in experiment [19] was inactive. In experiment [18], the AC50 was 12.2 µM (active).
With `COP(=O)(OC)OC(Br)C(Cl)(Cl)Br` (configuration not stated), the concentration at half-maximal activity (AC50) in experiment [1] is 31.2 µM (active); in experiment [3], 32.2 µM (active); in experiment [5], 27.7 µM (active); in experiment [7], 28.6 µM (active); in experiment [8] it was 11.2 µM (active); in [9], 29.8 µM (active). For the same molecule, the AC50 in [10] is 29.9 µM (active); in experiment [11], 28.8 µM (active); in experiment [14], 13.9 µM (active); in [15], 32 µM (active); in [16] it was 18.5 µM (active); in experiment [17], 31.5 µM (active). Also, the AC50 in experiment [19] was 37.8 µM (active); in experiment [20] it was 2.6 µM (active). For the same molecule, the outcome in [2], in experiment [4], in [6], in [12], in [13] and in experiment [18] was inactive.
With `CCOP(=O)(NC(C)C)Oc1ccc(SC)c(C)c1` (configuration not stated), the outcome in [1], in experiment [2], in [3], in experiment [4], in [5] and in experiment [6] was inactive. Moreover, the outcome in [7], in experiment [8], in experiment [9], in experiment [10], in [11] and in experiment [12] was inactive. Also, the result in experiment [13], in experiment [14], in [15], in experiment [16], in experiment [17] and in experiment [18] was inactive. Further, the outcome in [19] was inactive.
Take `CCOP(=S)(OCC)Oc1cc(C)nc(C(C)C)n1`: the outcome in experiment [1], in [2], in experiment [3], in [4], in experiment [5] and in experiment [6] was inactive. Further, the result in experiment [7], in [9], in experiment [10], in experiment [11], in experiment [12] and in [13] was inactive. Moreover, the result in [14], in experiment [15], in experiment [16], in experiment [17], in experiment [18] and in experiment [19] was inactive. In addition, the concentration at half-maximal activity (AC50) in [8] was 14.3 µM (active).
For the molecule `CCc1cnc(C2=NC(C)(C(C)C)C(=O)N2)c(C(=O)O)c1` (configuration not stated), the outcome in experiment [1], in experiment [2], in experiment [3], in experiment [4], in experiment [5] and in experiment [6] was inactive. For the same molecule, the result in [7], in experiment [8], in [9], in [10], in [11] and in experiment [12] was inactive. For the same molecule, the outcome in experiment [13], in [14], in [15], in experiment [16], in experiment [17] and in [18] was inactive. Further, the outcome in [19] and in experiment [20] was inactive.
